Inconclusive results are not listed. Active and inactive are the calls of the source. The calls were made as follows, unless noted: active = hit-call score of the fitted dose curve at least 0.9, where 1 is the maximum; inconclusive = response in the unintended direction; inactive = score below 0.9.
Tests used:
[1] = ATG_TAL_CIS: Attagene CIS-FACTORIAL HepG2 Assay for human TAL Basal Promoter (AID 2282966; active = hit-call score of the fitted dose curve at least 0.9, where 1 is the maximum; inactive = score below 0.9;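 also: background control endpoint measuring basal TAL promoter reporter mRNA not a specific factor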); settings: HepG2 Attagene cis-factorial TAL promoter reporter; actives raise or lower the signal
Summary of the method: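 Human hepatoma HepG2 cells, transfected with promoter-regulated reporter units, were treated 24 h. Reporter transcript levels, measured through RT-PCR and capillary electrophoresis, were fitted for gain or loss relative to DMSO.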

[2] = ATG_TGFb_CIS: Attagene CIS-FACTORIAL HepG2 Assay for human Transforming Growth Factor (TGF) (AID 2282967; active = hit-call score of the fitted dose curve at least 0.9, where 1 is the maximum; inactive = score below 0.9); settings: HepG2 Attagene CIS TGFb reporter, mRNA transcription; actives raise or lower the signal
Summary of the method: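 Bidirectional fitting relative to DMSO gave the endpoint. Underlying data: reporter mRNA from HepG2 cells carrying transiently transfected cis-regulated reporter constructs, harvested 24 h after dosing and analyzed by RT-PCR and capillary electrophoresis.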

[3] = ATG_VDRE_CIS: Attagene CIS-FACTORIAL HepG2 Assay for human Vitamin D Receptor Element (VDRE) (AID 2282968; active = hit-call score of the fitted dose curve at least 0.9, where 1 is the maximum; inactive = score below 0.9); settings: HepG2 VDRE cis-reporter transcription, actives raise or lower the signal
Summary of the method: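 Readout is VDRE-driven reporter mRNA reflecting endogenous factor activity in human HepG2 cells, sampled 24 h post-dose. Quantification used labelled RT-PCR products separated by capillary electrophoresis; bidirectional analysis relative to DMSO.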

[4] = molecular target: X-box-binding protein 1 (Homo sapiens) (UniProt P17861); test: ATG_Xbp1_CIS: Attagene CIS-FACTORIAL HepG2 Assay for human X-box Binding Protein 1 (XBP1) (AID 2282972; active = hit-call score of the fitted dose curve at least 0.9, where 1 is the maximum; inactive = score below 0.9); settings: HepG2 XBP1 cis-element reporter, Attagene multiplex; actives raise or lower the signal
Summary of the method: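 Multiplexed cis-reporter readout in transfected HepG2 liver cells. Exposure lasted 24 hours. Activity in either direction was fitted against DMSO as negative control and baseline.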

[5] = ATG_M_19_TRANS: Attagene TRANS-FACTORIAL HepG2 Assay for M19 Transcription Factor (Internal Marker) (AID 2282974); settings: HepG2 Attagene TRANS-FACTORIAL M19 internal marker reporter
Summary of the method: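 HepG2 cells transiently transfected with multiple GAL4-UAS reporter transcription units were exposed to chemicals for 24 h. Reporter mRNA was read by RT-PCR, 6-FAM primer extension, HpaI digestion and capillary electrophoresis; gain of signal fitted relative to DMSO.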

[6] = molecular target: Glucocorticoid receptor (Homo sapiens) (UniProt P04150); test: ATG_GR_TRANS: Attagene TRANS-FACTORIAL HepG2 Assay for human Glucocorticoid Receptor (GR) (AID 2282978); settings: HepG2 Attagene TRANS GR reporter, mRNA transcription;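 also: activators score as hits since higher reporter transcript over DMSO is fitted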
Summary of the method: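 HepG2 cells transiently transfected with multiplexed reporter units in which chimeric NR-GAL4 proteins drive GAL4-UAS reporters; 24 h compound exposure. Reporter mRNA measured by RT-PCR, 6-FAM labelling, HpaI digestion and capillary electrophoresis; gain-of-signal fitted versus DMSO.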

[7] = molecular target: Oxysterols receptor LXR-alpha (Homo sapiens) (UniProt Q13133); test: ATG_LXRa_TRANS: Attagene TRANS-FACTORIAL HepG2 Assay for human Liver X Receptor alpha (LXRa) (AID 2282980); settings: HepG2 Attagene TRANS reporter, LXRa transactivation
Summary of the method: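 In this multiplexed TRANS system, compounds act on HepG2 cells carrying GAL4-UAS reporter units and a receptor-GAL4 fusion for 24 h. Induced reporter RNA is amplified, fluorescently labelled and sized by capillary electrophoresis, with DMSO as baseline.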

[8] = molecular target: Oxysterols receptor LXR-beta (Homo sapiens) (UniProt P55055); test: ATG_LXRb_TRANS: Attagene TRANS-FACTORIAL HepG2 Assay for human Liver X Receptor beta (LXRb) (AID 2282981); settings: HepG2 Attagene TRANS GAL4-LXRb reporter, mRNA
Summary of the method: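 After 24 h chemical treatment of transfected HepG2 cells carrying exogenous NR-Gal4 chimeras, reporter mRNA was quantified by fluorescent RT-PCR and capillary electrophoresis; activity taken as increase over DMSO controls.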

[9] = molecular target: Hepatocyte nuclear factor 4-alpha (Homo sapiens) (UniProt P41235); test: ATG_HNF4a_TRANS: Attagene TRANS-FACTORIAL HepG2 Assay for human Hepatocyte Nuclear Factor 4 alpha (HNF4a) (AID 2282982); settings: HepG2 HNF4a transactivation reporter, mRNA readout
Summary of the method: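 Activity of an exogenous HNF4a–Gal4 fusion scored as induced GAL4-UAS reporter transcripts after 24 h chemical exposure of transfected human HepG2 cells. Read-out via RT-PCR with 6-FAM labelling and capillary electrophoresis; rise over DMSO baseline.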

[10] = molecular target: Nuclear receptor subfamily 4 group A member 2 (Homo sapiens) (UniProt P43354); test: ATG_NURR1_TRANS: Attagene TRANS-FACTORIAL HepG2 Assay for human Nuclear Receptor Related Protein 1 (NURR1) (AID 2282985); settings: HepG2 Attagene TRANS reporter, mRNA readout
Summary of the method: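 Reporter transcript induction, measured by RT-PCR with fluorescent labelling, HpaI digestion and capillary electrophoresis, after 24 hr dosing of human HepG2 cells transiently expressing an exogenous NR-Gal4 fusion with GAL4-UAS-driven reporters; DMSO as baseline.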

[11] = molecular target: Transcriptional activator Myb (Homo sapiens) (UniProt P10242); test: ATG_Myb_CIS: Attagene CIS-FACTORIAL HepG2 Assay for human Myeloblastosis (Myb) Proto-Oncogene Transcription Factor (AID 2282986; active = hit-call score of the fitted dose curve at least 0.9, where 1 is the maximum; inactive = score below 0.9); settings: HepG2 Attagene CIS-FACTORIAL Myb reporter transcription; actives raise or lower the signal
Summary of the method: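 HepG2 cells were transiently transfected with cis-regulated multiple reporter transcription units reflecting endogenous Myb activity, then exposed to compound for 24 hours. Reporter mRNA was measured by RT-PCR with capillary electrophoresis; bidirectional fitting versus DMSO baseline.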

[12] = molecular target: Nuclear respiratory factor 1 (Homo sapiens) (UniProt Q16656); test: ATG_NRF1_CIS: Attagene CIS-FACTORIAL HepG2 Assay for human Nuclear Respiratory Factor 1 (NRF1) Orphan Gene (AID 2282987; active = hit-call score of the fitted dose curve at least 0.9, where 1 is the maximum; inactive = score below 0.9); settings: HepG2 NRF1 cis-element reporter, Attagene multiplex; actives raise or lower the signal
Summary of the method: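 HepG2 cells transiently transfected with multiple reporter transcription units under cis-regulatory promoter control, so endogenous transcription-factor activity is read. After 24 h compound exposure, reporter mRNA quantified by RT-PCR, fluorescent labelling, HpaI digestion and capillary electrophoresis; bidirectional fitting versus DMSO.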

[13] = ATG_GAL4_TRANS: Attagene TRANS-FACTORIAL HepG2 Assay for GAL4 (Internal Marker) (AID 2282976); settings: HepG2 Attagene TRANS GAL4 internal marker reporter
Summary of the method: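 Liver HepG2 line bearing multiplexed GAL4-UAS reporter constructs; 24 h chemical treatment. Transcripts were quantified as fluorescent fragments on capillary electrophoresis after RT-PCR and HpaI cut, with activity fitted upward from DMSO.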

[14] = ATG_M_06_TRANS: Attagene TRANS-FACTORIAL HepG2 Assay for M06 Transcription Factor (Internal Marker) (AID 2282983); settings: HepG2 Attagene TRANS M06 internal marker reporter
Summary of the method: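 Multi-reporter-transfected HepG2, 24 h treatment; reporter transcripts quantified via RT-PCR, primer-extension labelling and CE. DMSO-normalized gain-of-signal fit.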

[15] = molecular target: Estrogen-related receptor gamma (Homo sapiens) (UniProt P62508); test: ATG_ERRg_TRANS: Attagene TRANS-FACTORIAL HepG2 Assay for human Estrogen-Related Receptor gamma (ERRg) (AID 2282977); settings: HepG2 Attagene TRANS reporter, ERRg transactivation;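 also: hits increase reporter signal over DMSO so potencies reflect activators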
Summary of the method: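 Exogenous NR-Gal4 chimera activity measured as reporter transcript induction after 24 h in transiently transfected HepG2 cells. RNA reverse-transcribed, PCR-amplified, 6-FAM-labelled and resolved by capillary electrophoresis; increase over DMSO baseline.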

[16] = molecular target: Bile acid receptor (Homo sapiens) (UniProt Q96RI1); test: ATG_FXR_TRANS: Attagene TRANS-FACTORIAL HepG2 Assay for Farnesoid X Receptor (FXR) (AID 2282979); settings: HepG2 Attagene TRANS FXR-GAL4 reporter transcription;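 also: hits raise reporter mRNA above DMSO so AC50 marks FXR activation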
Summary of the method: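 After 24 h chemical treatment of transfected HepG2 cells, GAL4-UAS reporter transcripts driven by an exogenous FXR-GAL4 fusion were measured by RT-PCR and capillary electrophoresis. Increases over DMSO were fitted.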

[17] = ATG_M_32_TRANS: Attagene TRANS-FACTORIAL HepG2 Assay for M32 Transcription Factor (Internal Marker) (AID 2282984); settings: HepG2 Attagene TRANS M32 internal marker reporter
Summary of the method: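 Internal background reporter in transfected HepG2: after 24 h chemical exposure, RNA reverse-transcribed, reporter cDNA amplified, fluorescently labelled and HpaI-cut, then sized by capillary electrophoresis. Gain of signal fitted against DMSO control.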

Measured: AC50

Sequence of Oxysterols receptor LXR-beta (Homo sapiens) (P55055 whole entry, looked up, the tested form may be a part): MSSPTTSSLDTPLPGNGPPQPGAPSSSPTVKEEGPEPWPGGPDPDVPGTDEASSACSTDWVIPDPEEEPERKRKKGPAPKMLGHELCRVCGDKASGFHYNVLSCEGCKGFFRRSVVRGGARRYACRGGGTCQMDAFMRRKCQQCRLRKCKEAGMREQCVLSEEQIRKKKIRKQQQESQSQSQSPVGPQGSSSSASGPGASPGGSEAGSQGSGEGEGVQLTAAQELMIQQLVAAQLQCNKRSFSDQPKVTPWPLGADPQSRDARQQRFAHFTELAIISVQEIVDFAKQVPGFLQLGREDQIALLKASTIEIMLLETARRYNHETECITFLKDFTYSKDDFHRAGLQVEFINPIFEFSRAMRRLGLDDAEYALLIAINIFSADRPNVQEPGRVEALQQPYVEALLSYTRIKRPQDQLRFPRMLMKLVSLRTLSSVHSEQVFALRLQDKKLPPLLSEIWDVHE
Sequence of Transcriptional activator Myb (Homo sapiens) (P10242 whole entry, looked up): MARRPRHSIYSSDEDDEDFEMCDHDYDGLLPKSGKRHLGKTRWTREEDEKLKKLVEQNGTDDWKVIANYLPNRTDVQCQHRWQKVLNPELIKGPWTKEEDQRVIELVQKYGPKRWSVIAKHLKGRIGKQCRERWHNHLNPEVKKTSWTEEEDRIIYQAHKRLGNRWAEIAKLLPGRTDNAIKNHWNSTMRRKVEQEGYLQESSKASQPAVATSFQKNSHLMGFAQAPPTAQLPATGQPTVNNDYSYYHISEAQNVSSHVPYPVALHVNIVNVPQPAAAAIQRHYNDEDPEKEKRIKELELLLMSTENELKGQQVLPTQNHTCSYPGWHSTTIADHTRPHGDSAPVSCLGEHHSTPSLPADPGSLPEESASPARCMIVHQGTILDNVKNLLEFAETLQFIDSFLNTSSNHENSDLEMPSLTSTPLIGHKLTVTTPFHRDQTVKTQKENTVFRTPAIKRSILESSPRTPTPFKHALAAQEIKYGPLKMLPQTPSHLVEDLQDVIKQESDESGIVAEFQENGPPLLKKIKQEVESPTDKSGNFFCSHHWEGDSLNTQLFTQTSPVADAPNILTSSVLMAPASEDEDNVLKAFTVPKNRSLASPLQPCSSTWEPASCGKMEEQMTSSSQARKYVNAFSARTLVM
Sequence of Oxysterols receptor LXR-alpha (Homo sapiens) (Q13133 whole entry, looked up, the tested form may be a part): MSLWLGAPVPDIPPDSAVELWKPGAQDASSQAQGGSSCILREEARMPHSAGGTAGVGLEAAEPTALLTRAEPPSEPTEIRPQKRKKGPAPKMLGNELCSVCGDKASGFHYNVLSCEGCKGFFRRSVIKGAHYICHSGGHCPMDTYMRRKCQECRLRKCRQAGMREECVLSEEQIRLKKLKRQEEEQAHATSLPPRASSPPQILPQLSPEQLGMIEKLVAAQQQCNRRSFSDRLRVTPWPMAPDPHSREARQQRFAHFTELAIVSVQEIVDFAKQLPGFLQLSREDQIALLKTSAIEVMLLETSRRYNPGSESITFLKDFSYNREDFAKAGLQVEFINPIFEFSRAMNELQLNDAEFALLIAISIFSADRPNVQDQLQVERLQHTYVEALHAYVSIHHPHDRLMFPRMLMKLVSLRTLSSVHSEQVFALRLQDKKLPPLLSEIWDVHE
Sequence of Glucocorticoid receptor (Homo sapiens) (P04150 whole entry, looked up, the tested form may be a part): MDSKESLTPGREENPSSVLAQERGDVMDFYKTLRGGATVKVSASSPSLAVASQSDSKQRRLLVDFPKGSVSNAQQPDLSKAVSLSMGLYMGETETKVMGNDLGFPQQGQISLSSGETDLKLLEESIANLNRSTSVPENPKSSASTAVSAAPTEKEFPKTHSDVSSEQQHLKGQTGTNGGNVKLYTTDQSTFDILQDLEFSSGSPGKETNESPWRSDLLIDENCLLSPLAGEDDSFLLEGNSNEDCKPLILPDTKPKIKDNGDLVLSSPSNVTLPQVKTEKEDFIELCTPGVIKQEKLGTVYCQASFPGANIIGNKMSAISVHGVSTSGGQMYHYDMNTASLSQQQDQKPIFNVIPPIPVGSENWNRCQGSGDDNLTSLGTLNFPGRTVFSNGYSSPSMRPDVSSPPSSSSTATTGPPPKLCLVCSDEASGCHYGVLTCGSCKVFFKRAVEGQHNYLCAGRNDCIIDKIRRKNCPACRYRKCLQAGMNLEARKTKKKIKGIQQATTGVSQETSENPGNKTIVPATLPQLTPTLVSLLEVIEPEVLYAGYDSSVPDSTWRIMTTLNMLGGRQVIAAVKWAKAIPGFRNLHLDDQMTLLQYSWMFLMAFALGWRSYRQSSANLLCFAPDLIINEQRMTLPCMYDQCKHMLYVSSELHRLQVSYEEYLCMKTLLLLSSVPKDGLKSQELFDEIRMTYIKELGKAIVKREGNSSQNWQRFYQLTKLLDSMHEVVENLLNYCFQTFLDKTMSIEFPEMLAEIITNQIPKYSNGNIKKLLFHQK
Sequence of Nuclear receptor subfamily 4 group A member 2 (Homo sapiens) (P43354 whole entry, looked up, the tested form may be a part): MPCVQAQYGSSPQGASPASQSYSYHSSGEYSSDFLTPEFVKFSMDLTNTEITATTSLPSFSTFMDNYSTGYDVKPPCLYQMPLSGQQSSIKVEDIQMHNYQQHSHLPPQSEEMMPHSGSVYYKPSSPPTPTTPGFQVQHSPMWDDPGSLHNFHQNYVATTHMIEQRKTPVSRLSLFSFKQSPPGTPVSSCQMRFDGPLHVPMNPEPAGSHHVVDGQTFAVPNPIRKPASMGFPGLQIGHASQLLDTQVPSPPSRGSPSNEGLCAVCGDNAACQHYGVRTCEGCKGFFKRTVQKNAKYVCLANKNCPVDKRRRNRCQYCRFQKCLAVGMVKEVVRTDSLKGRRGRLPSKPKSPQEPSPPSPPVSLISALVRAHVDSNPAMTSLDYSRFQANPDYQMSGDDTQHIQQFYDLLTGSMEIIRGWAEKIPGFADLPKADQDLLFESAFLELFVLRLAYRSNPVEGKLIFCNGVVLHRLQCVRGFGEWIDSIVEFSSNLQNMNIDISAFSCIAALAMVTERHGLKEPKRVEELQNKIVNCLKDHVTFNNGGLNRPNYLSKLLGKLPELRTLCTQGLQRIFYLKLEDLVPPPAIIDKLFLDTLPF
Sequence of Bile acid receptor (Homo sapiens) (Q96RI1 whole entry, looked up, the tested form may be a part): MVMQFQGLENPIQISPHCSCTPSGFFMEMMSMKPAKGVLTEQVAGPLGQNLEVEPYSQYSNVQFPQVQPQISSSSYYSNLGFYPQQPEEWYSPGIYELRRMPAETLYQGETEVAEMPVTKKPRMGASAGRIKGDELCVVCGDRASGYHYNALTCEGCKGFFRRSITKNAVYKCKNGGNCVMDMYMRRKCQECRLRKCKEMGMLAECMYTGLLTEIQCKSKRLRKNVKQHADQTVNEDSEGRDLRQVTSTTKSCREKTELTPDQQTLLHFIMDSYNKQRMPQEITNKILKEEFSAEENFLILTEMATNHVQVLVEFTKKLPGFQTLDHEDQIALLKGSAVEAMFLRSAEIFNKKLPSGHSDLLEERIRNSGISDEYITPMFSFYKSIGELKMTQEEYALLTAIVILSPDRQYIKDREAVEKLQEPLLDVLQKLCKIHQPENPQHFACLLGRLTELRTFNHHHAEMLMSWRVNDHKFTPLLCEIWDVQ
Sequence of Nuclear respiratory factor 1 (Homo sapiens) (Q16656 whole entry, looked up): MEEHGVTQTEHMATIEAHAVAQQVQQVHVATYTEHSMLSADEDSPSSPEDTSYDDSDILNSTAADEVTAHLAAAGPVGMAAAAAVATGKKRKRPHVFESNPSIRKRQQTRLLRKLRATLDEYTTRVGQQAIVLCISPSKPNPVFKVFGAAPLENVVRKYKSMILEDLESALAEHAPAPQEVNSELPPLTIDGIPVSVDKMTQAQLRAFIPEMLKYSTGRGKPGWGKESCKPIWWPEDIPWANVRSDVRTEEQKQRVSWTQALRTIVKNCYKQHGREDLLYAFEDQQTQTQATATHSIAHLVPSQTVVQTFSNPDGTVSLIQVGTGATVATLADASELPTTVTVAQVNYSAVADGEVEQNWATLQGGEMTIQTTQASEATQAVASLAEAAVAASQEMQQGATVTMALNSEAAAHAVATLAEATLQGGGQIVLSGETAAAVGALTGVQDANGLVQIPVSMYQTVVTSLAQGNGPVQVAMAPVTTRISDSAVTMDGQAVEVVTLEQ
Sequence of X-box-binding protein 1 (Homo sapiens) (P17861 whole entry, looked up): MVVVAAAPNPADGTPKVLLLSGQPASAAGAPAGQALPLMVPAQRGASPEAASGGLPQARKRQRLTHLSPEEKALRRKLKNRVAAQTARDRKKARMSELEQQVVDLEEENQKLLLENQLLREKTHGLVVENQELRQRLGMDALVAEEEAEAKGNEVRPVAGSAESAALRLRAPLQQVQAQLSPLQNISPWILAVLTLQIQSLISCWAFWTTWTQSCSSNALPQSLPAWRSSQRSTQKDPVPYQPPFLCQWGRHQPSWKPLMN
Sequence of Hepatocyte nuclear factor 4-alpha (Homo sapiens) (P41235 whole entry, looked up, the tested form may be a part): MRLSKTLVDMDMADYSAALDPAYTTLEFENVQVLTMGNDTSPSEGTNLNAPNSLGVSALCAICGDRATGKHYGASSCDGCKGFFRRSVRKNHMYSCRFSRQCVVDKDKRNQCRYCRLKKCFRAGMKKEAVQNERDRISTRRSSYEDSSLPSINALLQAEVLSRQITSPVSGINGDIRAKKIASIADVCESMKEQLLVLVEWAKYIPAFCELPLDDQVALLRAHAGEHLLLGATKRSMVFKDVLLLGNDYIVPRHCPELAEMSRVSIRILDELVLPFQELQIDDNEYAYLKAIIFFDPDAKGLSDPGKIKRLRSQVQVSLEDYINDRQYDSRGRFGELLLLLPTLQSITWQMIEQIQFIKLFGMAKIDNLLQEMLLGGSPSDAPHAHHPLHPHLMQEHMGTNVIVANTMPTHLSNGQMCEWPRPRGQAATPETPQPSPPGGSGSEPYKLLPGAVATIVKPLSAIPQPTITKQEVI

C[C@H]1O[C@@H](O[C@H]2[C@@H](O)C[C@H](O[C@H]3[C@@H](O)C[C@H](O[C@H]4CC[C@@]5(C)[C@H](CC[C@@H]6[C@@H]5C[C@@H](O)[C@]5(C)[C@@H](C7=CC(=O)OC7)CC[C@]65O)C4)O[C@@H]3C)O[C@@H]2C)C[C@H](O)[C@@H]1O
active: [3] 226 nM | [4] 141 nM | [11] 428 nM | [12] 3.12 nM
not listed: [13] | [14] | [15] | [16] | [17]
inactive: all other assays above

O=C1NC2NC(=O)NC2N1 (stereo unspecified)
not listed: [6] | [7] | [15] | [16] | [17]
inactive: all other assays above

COc1cc([C@@H]2c3cc4c(cc3[C@@H](O[C@@H]3O[C@@H]5CO[C@@H](C)O[C@H]5[C@H](O)[C@H]3O)[C@H]3COC(=O)[C@H]23)OCO4)cc(OC)c1O
not listed: [6] | [7] | [8] | [10] | [13] | [17]
inactive: all other assays above

CCc1cc(C(C)(C)C)c(O)c(C(C)(C)C)c1
active: [10] 11400 nM
not listed: [9] | [13] | [14] | [15]
inactive: all other assays above

CC1=NN(c2ccc(S(=O)(=O)O)cc2)C(=O)C1
not listed: [9] | [10] | [14] | [15] | [16]
inactive: all other assays above

CCc1ccc(O)cc1
not listed: [7] | [8] | [12] | [16] | [17]
inactive: all other assays above

CCCCC(CC)C(=O)OC(C)C (stereo unspecified)
not listed: [6] | [9] | [12] | [15] | [16]
inactive: all other assays above

COC(CC(C)CCCC(C)(C)O)OC (stereo unspecified)
inactive: [1] | [2] | [3] | [4] | [5] | [13] | [7] | [9] | [11]

C[C@H](CCC(=O)NCC(=O)O)[C@H]1CC[C@H]2[C@@H]3[C@H](O)C[C@@H]4C[C@H](O)CC[C@]4(C)[C@H]3C[C@H](O)[C@]12C
not listed: [7] | [10] | [13] | [14] | [15] | [16] | [17]
inactive: all other assays above

CCCCCCCCCCCCS(=O)(=O)Cl
not listed: [7] | [8] | [10] | [13] | [14] | [15]
inactive: all other assays above

CC(C)CC(C)CC(O)CC(C)C (stereo unspecified)
not listed: [6] | [9] | [14] | [15] | [17]
inactive: all other assays above
